Arbovirus inh – blocks arbovirus infection; arbovirus infection cell-based antiviral screen; inhibition, % at 10 µM; 200,000 tested, 0.37% active; AID 1251; in the data active means inhibition above about 30%
Hck Nef HTS – inhibitors of human Hck kinase activated by Nef | P08631 | Recombinant Hck-YEEI plus Nef, Z-Lyte FRET kinase assay | inhibition, % at 20 µM | 220,000 tested, 0.68% active | AID 463187;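 active means Hck-Nef kinase inhibition above about 50%, limit read from the data; inactive means inhibition below that limit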;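 further: 0% = DMSO with Hck plus Nef and 100% = Hck alone without Nef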
PGE2 EP2 inh – EP2 receptor (human) inhibition. P43116. C6 glioma cells expressing human EP2, cAMP TR-FRET; cells stimulated with saturating PGE2. inhibition, % at 25 µM. 260,000 tested, 0.52% active. AID 1422;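 active means percent inhibition above 40 after rounding to a whole number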;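 further: rat C6 glioma host cells with rolipram phosphodiesterase inhibitor present; the protocol text gives 20 µM as final concentration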
EP2 modulator – modulates human prostaglandin E2 receptor EP2 signaling; P43116; EP2-expressing cells, cAMP HTRF FRET, PGE2 co-stimulation; induction, % at 25 µM; 260,000 tested, 0.83% active; AID 940;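 active means compounds whose cAMP rise, as percent of the full-agonist control response, exceeds 60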;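 further: rat C6 glioma line stably carrying human EP2 under a CMV promoter; the protocol text gives 20 µM as final concentration; 100% = response of wells given 1 µM PGE2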
p97 ATPase inh – human p97 ATPase inhibition. P55072. recombinant p97 ATPase, Kinase-Glo ATP luminescence, 3 h. inhibition, % at 8 µM. 220,000 tested, 0.42% active. AID 1481; in the data active means inhibition above about 15%;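 further: 0% = DMSO vehicle and 100% = wells lacking enzyme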
Target sequence (P55072 whole entry, looked up): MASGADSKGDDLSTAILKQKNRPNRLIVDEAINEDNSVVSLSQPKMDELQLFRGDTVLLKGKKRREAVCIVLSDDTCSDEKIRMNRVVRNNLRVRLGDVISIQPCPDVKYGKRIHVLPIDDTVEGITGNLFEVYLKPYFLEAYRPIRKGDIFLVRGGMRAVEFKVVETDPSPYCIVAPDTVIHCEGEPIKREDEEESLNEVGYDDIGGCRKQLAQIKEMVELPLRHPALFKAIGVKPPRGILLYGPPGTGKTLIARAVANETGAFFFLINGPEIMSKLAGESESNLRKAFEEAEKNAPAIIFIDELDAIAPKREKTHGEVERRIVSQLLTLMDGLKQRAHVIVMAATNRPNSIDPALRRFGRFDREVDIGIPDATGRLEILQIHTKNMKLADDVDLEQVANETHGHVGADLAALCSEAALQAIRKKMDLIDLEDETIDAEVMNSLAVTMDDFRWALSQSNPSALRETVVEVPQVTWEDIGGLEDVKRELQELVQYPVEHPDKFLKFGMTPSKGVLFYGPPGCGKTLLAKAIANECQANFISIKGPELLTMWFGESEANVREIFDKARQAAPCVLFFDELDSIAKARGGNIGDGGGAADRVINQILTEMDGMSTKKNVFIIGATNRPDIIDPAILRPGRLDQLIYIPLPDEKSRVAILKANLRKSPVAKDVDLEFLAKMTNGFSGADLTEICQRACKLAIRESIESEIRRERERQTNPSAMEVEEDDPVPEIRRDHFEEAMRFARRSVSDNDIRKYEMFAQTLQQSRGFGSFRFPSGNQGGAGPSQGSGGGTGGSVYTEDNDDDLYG
* hit, by the source's call; / = no result shown; ! = a repeat was not active. In the library only some 2.4% were active in any assay of this set; here they are far more common.

SMILES | Arbovirus inh | Hck Nef HTS | PGE2 EP2 inh | EP2 modulator | p97 ATPase inh
COc1ccc(C(=O)Nc2ccccc2C(=O)O)cc1Cl | 56* | 0 | 4 | 25 | -4
Cc1ccc2nc(N3C(=O)C(O)=C(C(=O)c4ccc(C)o4)C3c3ccc(O)cc3)sc2c1 (stereo unspecified) | / | / | 49* | -8 | /
CC(=O)Oc1cc2oc(=O)cc(C)c2cc1OC(C)=O | -7 | 68* | 10 | 11 | -3
Fc1ccccc1CN(Cc1cccnc1)Cc1ccccc1OCc1ccccn1 | / | / | 11 | 54 | /
O=C(O)c1ccccc1Nc1ccc([N+](=O)[O-])cc1 | 37* | -1 | 1 | 1 | 1
CCn1c(=O)c(C(=O)NCc2ccccc2OC)c(O)c2ccccc21 | / | / | 14 | 62* | /
CCCn1c(=O)c(C(=O)Nc2ccccc2F)c(O)c2ccccc21 | / | / | 17 | 9 | /
O=C(CCN1CCCCC1)N1CCc2c([nH]c3ccccc23)[C@H]1c1cccnc1 | / | / | 43* | 5 | /
CC(=O)N1CCN(c2nc(C)nc3sc4c(c23)CCCC4)CC1 | / | / | 11 | -6 | /
COc1cc(NS(=O)(=O)c2ccc(NC(=S)NC(=O)c3cccnc3)cc2)ncn1 | / | / | 9 | -69 | /
COCCc1ncc(CN(Cc2ccccc2C)C2CC(C)(C)NC(C)(C)C2)cn1 | / | / | 5 | 1 | /
CCC(c1nnnn1C1CCCCC1)N(Cc1ccc(C)cc1)Cc1cc2cccc(C)c2[nH]c1=O (stereo unspecified) | / | / | 9 | 66* | /
COc1ccc(-c2nc(-c3ccccc3)cs2)cc1OC | / | / | 10 | 12 | /
Cc1cc(NC(=O)c2cnn3c(C(F)(F)F)cc(-c4ccccc4)nc23)no1 | 5 | -9 | 51* | -55 | 0
COc1ccc(Cl)cc1NC(=O)CSc1nnc(CN2CCOCC2)n1C | / | / | 15 | 0 | /
O=C(CN1CCCCC1)Nc1c2c(nc3ccccc13)N(c1ccccc1)CC2 | 14 | 91* | 5 | 8 | 4
CCn1nc(C)c(NC(=O)Nc2cccc(Cl)c2Cl)c1C | 32* | -2 | 2 | -20 | 1
Cc1cc(C)nc(NS(=O)(=O)c2ccc(NC(=O)c3ccco3)cc2)n1 | 4 | -1 | 14 | 28 | 6
Nc1c(C(=O)NCc2ccc(F)cc2)c2nc3ccccc3nc2n1CCCN1CCOCC1 | -37 | 48 | 8 | 16 | -3
COc1cccc(CC2(CO)CCCN(Cc3ccccc3-c3ccco3)C2)c1 (stereo unspecified) | -20 | -4 | 1 | 63* | -2
O=C(c1cnn(-c2nc3ccccc3s2)c1)c1ccccc1O | -4 | 0 | 30 | -9 | -5
CCCCn1c(NCc2ccccc2O)nc2ccccc21 | 10 | 16 | 10 | 9 | 7
CC(C)NC(=O)CN1CCN(c2ccc(F)cc2)CC1 | / | / | 6 | 18 | /
NS(=O)(=O)c1ccc(-c2ccc(/C=C3\C(=O)Nc4cc(Cl)ccc43)o2)cc1 | -7 | 7 | 7 | -44 | 10
COc1ccc(Br)cc1CN(C)CC(=O)Nc1c(Cl)cccc1Cl | 30* | 0 | 5 | 39 | -7
SMILES | Arbovirus inh | Hck Nef HTS | PGE2 EP2 inh | EP2 modulator | p97 ATPase inh
Cc1cc(C)n(C(=O)CCCCCCCCC(=O)n2nc(C)cc2C)n1 | 5 | 1 | 1 | 61* | -3
CCS(=O)(=O)N1CCN(Cc2cnc(N3CCOCC3)nc2)CC1 | / | / | 7 | 30 | /
Cc1ccc2nc(N3C(=O)C(O)=C(C(=O)c4ccco4)C3c3cccs3)sc2c1 (stereo unspecified) | 10 | 3 | 75*! | 31 | 7
CCC(c1nnnn1Cc1ccco1)N(Cc1cc2ccc(C)c(C)c2[nH]c1=O)C1CCCC1 (stereo unspecified) | / | / | 13 | 20 | /
O=C(Nc1ccc(Cl)c(Cl)c1)Nc1nnc(-c2ccncc2)s1 | 21 | 56* | 15 | -104 | -2
Fc1cc(F)cc(CN(CCCn2ccnc2)Cc2ccccc2F)c1 | / | / | 4 | 19 | /
Cc1ccc(-n2nnnc2C(Cl)(Cl)c2nnnn2-c2ccc(C)cc2)cc1 | -26 | -1 | 91* | -5 | 4
Cc1cc(C)c2[nH]c(=O)c(CN(Cc3ccccc3)C(=O)c3cccnc3)cc2c1 | / | / | 8 | -27 | /
Cc1ccc2[nH]c(C)cc(=S)c2c1 | -4 | -11 | 13 | 75*! | -1
Cc1ccc(CSCc2nc3ccccc3[nH]2)cc1 | 36* | -25 | 8 | -52 | 4
CS(=O)(=O)c1sc2nc(-c3cccs3)cc(-c3ccccc3)c2c1N | 24 | 0 | 49* | 26 | 4
CCc1ccc(NC(=O)CSc2nc3cc(OC)ccc3cc2C#N)cc1 | / | / | 19 | 27 | /
Cc1cc(OCC(=O)Oc2ccc3c(C)cc(=O)oc3c2)cc(C)c1Cl | / | / | 10 | 18 | /
CS(=O)(=O)C1=NSC2=NC(=O)/C(=C\c3ccc(-c4ccccc4)o3)C(=N)N21 | 60* | -1 | 7 | 36 | 7
O=C(Nc1sc2c(c1C(=O)O)CCC2)c1ccc(F)cc1 | 42* | 21 | 9 | 6 | 2
Cc1ccc(S(=O)(=O)Nc2ccc(O)c(Sc3ncn[nH]3)c2)cc1 | 9 | 18 | 9 | -54 | 10
CCCCC[C@H](O)/C=C/[C@@H]1[C@@H](C/C=C\CCCC(=O)O)[C@H]2CO[C@@H]1C2 | 5 | 0 | 11 | 98* | 3
CC1=NOC(=O)/C1=C/c1ccc(-c2ccc(Cl)cc2)o1 | -45 | 1 | 184* | -45 | 3
COc1cc(NS(=O)(=O)c2ccc(C)cc2)ccc1-n1cnnn1 | 4 | -1 | 153* | 21 | 3
CC(=O)C(C(C)=O)c1c(Cl)c(O)c(O)c2c(C(=O)c3ccccc3)coc12 | -43 | 2 | 57* | -27 | 0
CCOC(=O)c1cc(-c2ccccc2)sc1NC(=O)COC(=O)c1ccc(Cl)c(S(N)(=O)=O)c1 | -14 | 1 | 6 | -20 | 5
COc1ccc2c(c1)NC1(CCN(C(=O)c3cccc(-n4cnnn4)c3)CC1)c1cccn1-2 | / | / | 7 | -83 | /
C/C(=N\NC(=S)NCc1ccccc1)c1ccccc1 | 0 | -20 | 4 | 22 | 1
CCOC(=O)c1ccc(NC(=O)c2ccc(C)c(S(=O)(=O)N3CCOCC3)c2)cc1 | 33* | 2 | 6 | -30 | -2
CCOC(=O)N1CC=C2C(C#N)=C(N)C(C#N)(C#N)C(c3ccc(OC)cc3)C2C1 (stereo unspecified) | / | / | 14 | -41 | /
SMILES | Arbovirus inh | Hck Nef HTS | PGE2 EP2 inh | EP2 modulator | p97 ATPase inh
Clc1ccc2c(NCCNc3ccnc4cc(Cl)ccc34)ccnc2c1 | / | / | 12 | -15 | /
NC(=O)CSc1nc2ccccc2n1Cc1ccccc1F | 2 | 7 | 16 | 7 | 2
CCN1CCN(c2ccc(NC(=O)c3ccc([N+](=O)[O-])o3)cc2Cl)CC1 | -32 | -10 | 116*! | -156 | -3
CC1CCCCN1Cc1nc2c(c(=O)n(C)c(=O)n2C)n1CCN1CCOCC1 (stereo unspecified) | / | / | 14 | -4 | /
O=C(NCc1nc(-c2cccnc2)n[nH]1)C1(c2ccc(Cl)cc2)CC1 | / | / | 5 | -39 | /
CCOc1ccc(-c2csc(NC(=O)CSCC(=O)O)n2)c2ccccc12 | 32* | 16 | 11 | 55 | -1
CCCCN(CCCC)C(=O)C1(P(=O)(c2ccccc2)c2ccccc2)CCC1 | / | 13 | 6 | 85* | 2
CC(=O)O[C@@H]1CC[C@]2(C)C(=C[C@H]([C@@H]3C=C4C[C@@H](OC(C)=O)CC[C@]4(C)C4=C3[C@@H]3C[C@@H]5O[C@@]6(CC[C@H](C)CO6)[C@@H](C)[C@@H]5[C@@]3(C)CC4)C3=C2CC[C@@]2(C)[C@@H]4[C@@H](C)[C@]5(CC[C@H](C)CO5)O[C@@H]4C[C@H]32)C1 | / | / | 40* | 20 | /
COc1cccc(/C=N/N2C(=O)CSC2=S)c1O | -12 | -20 | 5 | -40 | 6

Source: PubChem
